Bioassay records (PubChem)
SMARCA2 act: SMARCA2 (BRM) function activators, primary screen, cell-based, luminescence, high throughput; MG213 cells, MMTV-luciferase reporter, dexamethasone, overnight; actives 1% (n = 370,000); activation, % at 9.1 µM; in the data active = activation above about 7.8%;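 also: 0% = vehicle wells and 100% = reference activator wells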
FGF22 binding: binders of human FGF22 protein, primary screen, FGF22 synaptogenesis inhibitor project, biophysical, thermal shift, single point. activity (Tm shift, normalised), % at 9.99 µM. actives 1.5% (n = 340,000). Fibroblast growth factor 22 (Homo sapiens), Q9HCT0. recombinant FGF22 thermal shift, SYPRO orange fluorescence; percent of sucrose octasulfate shift, DMSO zero;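 active = mean Tm shift, scaled 0 neutral to 100 positive control, at about 1.3% or above, every replicate too, limit read from the data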
esBAF inh: Bmi1 luciferase reporter increase in mESCs, primary screen, esBAF inhibitor project, mouse ES cells, Bmi1 luciferase knock-in, single point. 24 h; 100% = twice the neutral-well signal. reporter increase, % at 12.5 µM. actives 2% (n = 350,000). AID 602393, 2012; in the data active = activation above about 40%;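 also: 0% = median of the plate's neutral control wells and 100% = double that signal; a rise in the Bmi1 reporter signal indicates esBAF inhibition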
Wnt bcat act: Wnt/beta-catenin pathway activators, primary screen, cell-based, plate reader, single point. activation, % at 9.35 µM. Wnt/beta-catenin reporter cell assay, activator. actives 1.2% (n = 300,000); in the data active = activation above about 30%, passing the limit was not always enough;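 also: 0% = neutral control wells and 100% = positive control wells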
MLL AF4-AF9 inh: inhibitors of AF4 peptide binding to AF9, primary screen, biochemical, AlphaScreen, biotin-AF4 peptide, FLAG-AF9, single point | Protein AF-9 (Homo sapiens), P42568 | inhibition, % at 10 µM | actives 0.47% (n = 350,000) | AID 651704, 2012;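 active = every replicate reaching a set inhibition limit, whatever the replicate mean, cut at about 25% in these data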;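 also: 0% = plate neutral control median and 100% = total signal loss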
Target sequence (P42568 whole entry, looked up): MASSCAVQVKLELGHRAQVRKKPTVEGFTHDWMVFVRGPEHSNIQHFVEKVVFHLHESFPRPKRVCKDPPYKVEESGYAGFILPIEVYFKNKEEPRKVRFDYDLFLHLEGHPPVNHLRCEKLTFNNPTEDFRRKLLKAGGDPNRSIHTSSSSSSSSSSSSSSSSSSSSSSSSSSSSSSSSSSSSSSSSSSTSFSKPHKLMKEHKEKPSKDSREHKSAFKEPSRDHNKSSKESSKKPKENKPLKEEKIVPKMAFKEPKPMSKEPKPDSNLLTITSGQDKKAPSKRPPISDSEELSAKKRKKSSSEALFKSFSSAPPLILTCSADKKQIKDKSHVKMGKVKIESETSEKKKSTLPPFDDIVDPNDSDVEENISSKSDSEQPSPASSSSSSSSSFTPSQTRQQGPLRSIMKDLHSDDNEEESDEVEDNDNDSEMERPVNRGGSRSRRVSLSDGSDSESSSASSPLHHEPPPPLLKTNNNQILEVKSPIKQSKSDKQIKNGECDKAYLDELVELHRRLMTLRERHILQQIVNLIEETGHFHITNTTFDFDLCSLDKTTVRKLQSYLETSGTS
MITF TRPM1 HTS: activators of MITF-driven TRPM1 promoter reporter, primary screen, cell-based, SK-MEL-5, luciferase, single point | SK-MEL-5 TRPM1-promoter luciferase, 24 h; % of positive control, neutral wells = 0 | activation, % at 12.5 µM | actives 0.75% (n = 300,000);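 active = mean activation of at least 80% with every replicate also reaching 80%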;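 also: 0% = neutral control wells and 100% = parthenolide positive control wells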
Active calls of the source: *; ! = a repeat was not active. Sampled rows, rich in hits. Any-hit rate of the full collection: about 4.3%.

Results for CNC[C@H]1OCCCC[C@@H](C)Oc2ccc(NC(=O)CCC(F)(F)F)cc2C(=O)N([C@H](C)CO)C[C@@H]1C ?
FGF22 binding: 1; esBAF inh: -4; MLL AF4-AF9 inh: -7

What do the screens show for `O=C(Nc1ccc(F)cc1)N[C@@H]1CC[C@H](CCn2cc(-c3ccc(F)cc3)nn2)O[C@@H]1CO`?
FGF22 binding: 0; esBAF inh: -4; MLL AF4-AF9 inh: -16

How did Oc1ccc(Nc2ccnc3cc(Cl)ccc23)cc1 do in these assays?
SMARCA2 act: 7; FGF22 binding: 0; esBAF inh: 10; Wnt bcat act: 3; MLL AF4-AF9 inh: 1; MITF TRPM1 HTS: -5

What do the screens show for `O=C(N/N=C\c1cc2c(cc1Cl)OCO2)c1cccs1`?
SMARCA2 act: 2; FGF22 binding: 0; esBAF inh: 53*; Wnt bcat act: 6; MLL AF4-AF9 inh: -1; MITF TRPM1 HTS: 21

How did Cc1noc(C)c1S(=O)(=O)Nc1ccc2c(c1)C(=O)N([C@H](C)CO)C[C@@H](C)[C@H](CN(C)Cc1ccc(C(=O)O)cc1)OCCCC[C@@H](C)O2 do in these assays?
FGF22 binding: 1; esBAF inh: 6; MLL AF4-AF9 inh: -12

What do the screens show for `CN1CCN(CCCN(Cc2ccco2)C(=S)Nc2ccc(Cl)cc2)CC1`?
SMARCA2 act: 1; FGF22 binding: 43*; Wnt bcat act: 0; MLL AF4-AF9 inh: 5; MITF TRPM1 HTS: 5

How did CN1CCN(C(=O)C[C@H]2CC[C@H]3[C@@H](COC[C@@H](O)CN3Cc3cccc(F)c3)O2)CC1 do in these assays?
SMARCA2 act: -1; FGF22 binding: 43*!; esBAF inh: 0; Wnt bcat act: -1; MLL AF4-AF9 inh: -1

What do the screens show for `COc1ccc(OC)c(/C=N/N(C)c2ccccc2)c1`?
SMARCA2 act: 0; esBAF inh: 73*; MITF TRPM1 HTS: 96*

How did Nc1ccccc1-c1nnc(SCC(=O)Nc2ccccc2OC(F)F)[nH]c1=O do in these assays?
SMARCA2 act: 4; FGF22 binding: 43*; esBAF inh: 6; Wnt bcat act: -6; MLL AF4-AF9 inh: -5; MITF TRPM1 HTS: -19

What do the screens show for `C[C@@H]1CN([C@@H](C)CO)C(=O)c2cc(NS(C)(=O)=O)ccc2O[C@@H](C)CCCCO[C@H]1CN(C)C(=O)NC1CCCCC1`?
MLL AF4-AF9 inh: -12

What do the screens show for `COCCOC(=O)c1[nH]c2c(c1C)C(=O)C(C(=O)OC)C(C)C2` (stereo not drawn)?
SMARCA2 act: 0; FGF22 binding: 0; esBAF inh: 31; Wnt bcat act: 7; MLL AF4-AF9 inh: 1; MITF TRPM1 HTS: 73

What do the screens show for `O=C(O)CCn1c(SCc2cccc3ccccc23)nc2ccccc21`?
SMARCA2 act: 7; esBAF inh: 39

How did C[C@@H]1CN([C@@H](C)CO)C(=O)Cc2cc(NC(=O)C3CCCCC3)ccc2O[C@H]1CN(C)C do in these assays?
FGF22 binding: 0; esBAF inh: -3; MLL AF4-AF9 inh: -1

How did O=C(COC(=O)c1cccc(-n2cnnn2)c1)c1ccc(F)c(F)c1 do in these assays?
SMARCA2 act: -1; FGF22 binding: 0; esBAF inh: inconclusive; Wnt bcat act: 0; MLL AF4-AF9 inh: -10

How did CC(=O)Nc1ccc(NC(=O)Nc2cccc(Cl)c2)cc1 do in these assays?
SMARCA2 act: 0; FGF22 binding: 0; esBAF inh: 40; Wnt bcat act: 5; MLL AF4-AF9 inh: -13; MITF TRPM1 HTS: 61

What do the screens show for `COc1ccc(-c2nc(SCC(=O)Nc3cc(C)on3)n[nH]2)cc1`?
esBAF inh: -5; MITF TRPM1 HTS: 10

Results for Oc1c(C=NCc2ccncc2)sc2ccccc12 ?
SMARCA2 act: 6; Wnt bcat act: 10

How did COc1ccc(C2=Cc3ccc(OC(C)=O)cc3OC2)cc1 do in these assays?
SMARCA2 act: 7; FGF22 binding: 0; esBAF inh: 78*; Wnt bcat act: 14; MLL AF4-AF9 inh: -1; MITF TRPM1 HTS: 103*

How did O=C(COc1ccc(Cl)cc1)NCc1nnc(SCC(=O)N2CCCC2)o1 do in these assays?
SMARCA2 act: -2; FGF22 binding: 43*; esBAF inh: -3; Wnt bcat act: -4; MLL AF4-AF9 inh: -2; MITF TRPM1 HTS: -10
